Our source for the growth values is PubChem BioAssay (NCI).

Some test systems named below: ACHN renal; A498 renal; CCRF-CEM leukemia; MOLT-4 leukemia; HCT-15 colon; HT29 colon; SNB-75 CNS; SNB-19 CNS; U251 CNS; PC-3 prostate; UACC-62 melanoma; LOX IMVI melanoma; SK-MEL-2 melanoma; EKVX NSCLC; SN12C renal; TK-10 renal; CAKI-1 renal; SK-MEL-28 melanoma; UO-31 renal.
Holding throughout (test): NCI-60 one-dose screen, 48 h (100 = growth as untreated, 0 = no growth, -100 = all killed)
The next assay deals with SK-MEL-5 melanoma. Particulars: 10 µM unless noted.

Several values for one entry are separate records, joined by “and”; a condition that tells them apart may be missing. Equal values may be shown once. The panel holds about 83,000 compounds, 20% with a hit somewhere; the sample as a whole holds those more often.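 Negative percent growth values reflect cell death: -40 means 40% of the cells present at the start died, and -100 means all died.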 Activity calls are given as the source filed them. The calls were made as follows: active = growth percent below 10; inactive = the rest.

As for `CC1(C)OB(c2ccc(Cn3cc(F)c(=O)[nH]c3=O)cc2)OC1(C)C`, the growth in the assay on ACHN renal (50 µM) was 92.1% (inactive); with A498 renal (10 µM unless noted) it was 25.6% [50 µM] (inactive); in the assay with CCRF-CEM leukemia (10 µM), 112% (inactive); with CCRF-CEM leukemia (50 µM), 37.7% (inactive); in the assay on MOLT-4 leukemia (10 µM) it was 99.3% (inactive); with MOLT-4 leukemia (50 µM), 54.7% (inactive).

Regarding `CC(C)(C)c1cc(NC(=O)Cc2ccc(-c3cnc4cc(-c5cnn(CCN6CCOCC6)c5)ccc4n3)cc2)no1`, the growth with HCT-15 colon (10 µM) is 9.24% (active); in the assay on HCT-15 colon (30 µM), 7.76% (active); in the assay on HT29 colon (10 µM) it was 25.9% (inactive); in the assay on HT29 colon (30 µM), 31.2% (inactive); in the assay with SNB-75 CNS (10 µM) it was -0.488% (active); with SNB-75 CNS (30 µM) it was -1.06% (active). For the same compound, the growth is 42.4% (inactive) in the assay on SNB-19 CNS (10 µM); 44% (inactive) in the assay with SNB-19 CNS (30 µM); 22.1% (inactive) in the assay on U251 CNS (10 µM); 33.4% (inactive) in the assay on U251 CNS (30 µM); 24.7% (inactive) with PC-3 prostate (10 µM); 23.9% (inactive) in the assay with PC-3 prostate (30 µM). Also, the growth with SK-MEL-5 melanoma was 9.52% (active); in the assay with UACC-62 melanoma (10 µM), 16.3% (inactive); in the assay on UACC-62 melanoma (30 µM) it was 19.6% (inactive); with LOX IMVI melanoma (10 µM), 17.7% (inactive); in the assay with LOX IMVI melanoma (30 µM), 8.41% (active); with SK-MEL-2 melanoma (10 µM), -8.73% (active). Besides, the growth in the assay on SK-MEL-2 melanoma (30 µM) was 29.7% (inactive); with EKVX NSCLC (10 µM), 26.9% (inactive); with EKVX NSCLC (30 µM), 19.1% (inactive); in the assay on SN12C renal (10 µM) it was 7.01% (active); in the assay on SN12C renal (30 µM), 6.88% (active); in the assay on TK-10 renal (10 µM), 34.9% (inactive). The growth is 40.8% (inactive) in the assay with TK-10 renal (30 µM); 5.88% (active) in the assay with ACHN renal (10 µM); 8.72% (active) with ACHN renal (30 µM); 1.21% (active) in the assay with CAKI-1 renal (10 µM); 3.67% (active) with CAKI-1 renal (30 µM); 15.5% (inactive) with CCRF-CEM leukemia (10 µM). In addition, the growth in the assay with CCRF-CEM leukemia (30 µM) is 10.4% (inactive); in the assay with MOLT-4 leukemia (10 µM) it was 13.8% (inactive); in the assay on MOLT-4 leukemia (30 µM) it was 10.8% (inactive).

For `O=Nc1ccc(O)cc1`, the growth with HCT-15 colon (10 µM unless noted) was 89.3% (inactive) and 92.3% (inactive); in the assay on HT29 colon (10 µM unless noted), 97.4% (inactive) and 97.5% (inactive); in the assay on SNB-75 CNS (10 µM unless noted) it was 95.6% (inactive); in the assay with SNB-19 CNS (10 µM unless noted), 106% (inactive) and 99.3% (inactive); in the assay with U251 CNS (10 µM unless noted), 101% (inactive) and 94.2% (inactive); in the assay with PC-3 prostate (10 µM unless noted), 85.1% (inactive) and 90% (inactive). Also, the growth was 98% (inactive) and 109% (inactive) in the assay with SK-MEL-5 melanoma; 90.2% (inactive) and 93.4% (inactive) with UACC-62 melanoma (10 µM unless noted); 90.8% (inactive) and 82.3% (inactive) in the assay with LOX IMVI melanoma (10 µM unless noted); 113% (inactive) in the assay on SK-MEL-28 melanoma (10 µM unless noted); 96.7% (inactive) and 109% (inactive) in the assay with SK-MEL-2 melanoma (10 µM unless noted); 91.6% (inactive) and 105% (inactive) in the assay with EKVX NSCLC (10 µM unless noted). Further, the growth in the assay with SN12C renal (10 µM unless noted) was 96.1% (inactive) and 97.3% (inactive); in the assay with UO-31 renal (10 µM unless noted) it was 90.7% (inactive) and 62.9% (inactive); with TK-10 renal (10 µM unless noted), 107% (inactive) and 105% (inactive); in the assay on ACHN renal (10 µM unless noted), 81.3% (inactive) and 75% (inactive); with CAKI-1 renal (10 µM unless noted) it was 97.9% (inactive); in the assay on A498 renal (10 µM unless noted) it was 122% (inactive) and 130% (inactive). Besides, the growth in the assay on CCRF-CEM leukemia (10 µM unless noted) was 75.4% (inactive) and 56.1% (inactive); in the assay on MOLT-4 leukemia (10 µM unless noted), 82.5% (inactive) and 89.2% (inactive).

Consider `Cc1ccc2nc3c(nc2c1)-c1cccc2cccc-3c12`, for which the growth with HCT-15 colon (10 µM unless noted) was 75.1% (inactive); in the assay on HT29 colon (10 µM unless noted), 80.3% (inactive); in the assay with SNB-75 CNS (10 µM unless noted), 94.9% (inactive); in the assay with SNB-19 CNS (10 µM unless noted) it was 100% (inactive); in the assay on U251 CNS (10 µM unless noted), 78.8% (inactive); in the assay on PC-3 prostate (10 µM unless noted), 87.4% (inactive). In addition, the growth with SK-MEL-5 melanoma is 62.7% (inactive); in the assay with UACC-62 melanoma (10 µM unless noted), 79.6% (inactive); with LOX IMVI melanoma (10 µM unless noted), 82.6% (inactive); with SK-MEL-28 melanoma (10 µM unless noted), 102% (inactive); with SK-MEL-2 melanoma (10 µM unless noted), 107% (inactive); with EKVX NSCLC (10 µM unless noted) it was 71.4% (inactive). For the same compound, the growth in the assay on SN12C renal (10 µM unless noted) is 81.2% (inactive); in the assay with UO-31 renal (10 µM unless noted) it was 63.1% (inactive); in the assay on TK-10 renal (10 µM unless noted), 83.5% (inactive); in the assay with ACHN renal (10 µM unless noted), 68.6% (inactive); in the assay on CAKI-1 renal (10 µM unless noted) it was 79.1% (inactive); in the assay on A498 renal (10 µM unless noted), 83.1% (inactive). Further, the growth with CCRF-CEM leukemia (10 µM unless noted) was 85.7% (inactive); with MOLT-4 leukemia (10 µM unless noted), 80.1% (inactive).

Take `CCCCCCCCCCCCCCCc1ccc(Cl)c(O)c1Cl` (tested in a mixture with another compound): the growth was 76.6% (inactive) with HCT-15 colon (0.25 µM); 109% (inactive) with HCT-15 colon (10 µM); 43.1% (inactive) in the assay on HT29 colon (0.25 µM); 88% (inactive) with HT29 colon (10 µM); 36.6% (inactive) with SNB-75 CNS (0.25 µM); 94.2% (inactive) with SNB-75 CNS (10 µM). For the same compound, the growth is 10.8% (inactive) with SNB-19 CNS (0.25 µM); 111% (inactive) with SNB-19 CNS (10 µM); 13% (inactive) in the assay on U251 CNS (0.25 µM); 92.9% (inactive) in the assay with U251 CNS (10 µM); 59.5% (inactive) with PC-3 prostate (0.25 µM); 90.4% (inactive) with PC-3 prostate (10 µM). Moreover, the growth is 87.7% (inactive) in the assay with SK-MEL-5 melanoma; 22.8% [0.25 µM] (inactive) in the assay with UACC-62 melanoma (10 µM unless noted); 19.4% (inactive) with LOX IMVI melanoma (0.25 µM); 99.2% (inactive) in the assay with LOX IMVI melanoma (10 µM); 51.3% (inactive) in the assay on SK-MEL-28 melanoma (0.25 µM); 109% (inactive) in the assay with SK-MEL-28 melanoma (10 µM). The growth with SK-MEL-2 melanoma (0.25 µM) is 57.4% (inactive); with SK-MEL-2 melanoma (10 µM), 88.2% (inactive); in the assay with EKVX NSCLC (0.25 µM) it was 79.8% (inactive); in the assay with EKVX NSCLC (10 µM), 106% (inactive); in the assay on SN12C renal (0.25 µM) it was 12.5% (inactive); with SN12C renal (10 µM), 89.7% (inactive). In addition, the growth was 63.4% (inactive) with UO-31 renal (0.25 µM); 93.6% (inactive) in the assay on UO-31 renal (10 µM); 68.9% (inactive) in the assay on TK-10 renal (0.25 µM); 115% (inactive) in the assay with TK-10 renal (10 µM); 34% (inactive) in the assay on ACHN renal (0.25 µM); 108% (inactive) in the assay with ACHN renal (10 µM). In addition, the growth was 32% (inactive) in the assay on CAKI-1 renal (0.25 µM); 94.8% (inactive) with CAKI-1 renal (10 µM); 43.5% (inactive) in the assay on A498 renal (0.25 µM); 125% (inactive) in the assay with A498 renal (10 µM); 18.3% (inactive) in the assay with CCRF-CEM leukemia (0.25 µM); 93% (inactive) with CCRF-CEM leukemia (10 µM). Moreover, the growth with MOLT-4 leukemia (0.25 µM) is 4.89% (active); with MOLT-4 leukemia (10 µM), 104% (inactive).
